# Assay outcomes as filed in PubChem BioAssay.
# LmPK inh – qHTS Assay for Inhibitors of Leishmania Mexicana Pyruvate Kinase (LmPK). Q27686. purified LmPK, Kinase-Glo ATP luminescence, 1 h. Potency, µM (series often up to 57.5 µM), for inactives: at the top dose activity change, negative = inhibition, most hits filed as inhibitors. 0.37% of 290,000 active. AID 1721, 2009; note: potency is the fitted concentration of half-maximal effect; % is set by controls: 0 for no effect and ±100 for the full control effect
#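 0.1 nM LmPK, 0.5 mM PEP, 0.1 mM ADP; 50 mM imidazole pH 7.2, 7 mM MgCl2, 50 mM KCl; 1 h RT. Kinase-Glo luminescence readout, normalized to no-enzyme (full inhibition) and uninhibited wells.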
# FBPA Giardia inh – qHTS Assay for Inhibitors of Fructose-1,6-bisphosphate Aldolase from Giardia Lamblia. A8B2U2. purified Giardia FBPA. Potency, µM (series often up to 59.6 µM), inactives show at the top dose activity, negative = inhibition, usual class: inhibitors. 0.71% of 290,000 active; note: potency is the fitted concentration of half-maximal effect; % is set by controls: 0 for no effect and ±100 for the full control effect; nearly all actives have a fitted effect of over 55% in size
# Target sequence (A8B2U2 whole entry, looked up): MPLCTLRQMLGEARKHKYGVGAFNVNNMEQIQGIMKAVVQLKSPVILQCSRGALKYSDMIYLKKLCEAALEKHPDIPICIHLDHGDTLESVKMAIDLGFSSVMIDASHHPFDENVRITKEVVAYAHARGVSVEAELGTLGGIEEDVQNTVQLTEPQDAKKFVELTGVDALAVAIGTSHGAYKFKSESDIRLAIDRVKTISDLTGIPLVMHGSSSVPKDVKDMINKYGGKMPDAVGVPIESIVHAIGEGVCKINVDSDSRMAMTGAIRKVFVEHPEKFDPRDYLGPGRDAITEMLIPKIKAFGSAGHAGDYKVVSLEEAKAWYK
#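 40 nM FBPA preincubated 10 min at RT with compound (up to 57.5 uM final), then substrate plus GAPDH/TPI/NAD/arsenate coupling and diaphorase/resazurin added. Fluorescence read after 20 min at RT, 525/598 nm.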
# RE007 growth inh – qHTS Assay for Inhibitors of the HIV-1 protein Vpr. 0.21% of 360,000 active. Potency, µM (titrated, usually from 92.2 µM), inactives show at the top dose activity change, negative = less growth, actives largely listed as inhibitors. AID 651644, 2012. S. pombe RE007 Vpr strain, BacTiter-Glo ATP luminescence, 24 h; active = well fitted falling curve with a large enough effect; inconclusive = small, poorly fitted or top-dose-only effect; inactive = no such curve, though single readings can be large or run the other way; note: potency is the fitted concentration of half-maximal effect; % is set by controls: 0 for no effect and ±100 for the full control effect; nearly all actives have a fitted effect of over 50% in size
#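 Fission yeast RE007 carrying one integrated HIV-1 vpr copy, seeded at OD 0.01 in PMG+AL medium with 23 nL pinned compound. Grown 24 h at 30 degrees; viability read by BacTiter-Glo luminescence after 5 min.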
# Tb PYK inh – qHTS of Trypanosoma Brucei Inhibitors | TbPYK enzyme, Kinase-Glo Plus ATP luminescence, 45 min | 0.12% of 410,000 active | Potency, µM (highest dose often 76.8 µM), without a hit: top-dose activity, negative = inhibition, hits mostly inhibitors | pyruvate kinase (Trypanosoma brucei), Q57TT1; note: potency is the fitted concentration of half-maximal effect; % is set by controls: 0 for no effect and ±100 for the full control effect; nearly all actives have a fitted effect of over 50% in size
#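 Luminescent Kinase-Glo Plus end-point after 45 min room-temperature reaction of T. brucei pyruvate kinase started with 130 uM ADP (final). Buffer TEA 50 mM pH 7.2 with KCl, MgCl2, BSA, Tween-20; titration-based qHTS with fitted concentration-effect curves.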
# Cycloheximide cs – Cycloheximide Counterscreen for Small Molecule Inhibitors of Shiga Toxin; cell reporter, cycloheximide protein synthesis inhibition counterscreen; max response, %; 12% of 300,000 active; AID 2314, 2010; in the data active = max response mostly above about 13%, no sharp cut-off; inactive = mostly below about 14%; note: read at 38.3 µM for the half of the compounds with a filed dose; 0% is about no effect
# Shiga toxin inh – A qHTS for Small Molecule Inhibitors of Shiga Toxin; Vero cells, Shiga toxin protein synthesis inhibition reporter; inhibition, % at 38.7 µM; 9.2% of 290,000 active; AID 2315, 2010; in the data active = inhibition mostly above about 28%, no sharp cut-off; inactive = mostly below about 43%; note: 0% is about no effect
# * hit, by the source's call; ? = inconclusive; nt = no result shown. Shown is part of a subset that was picked to be rich in hits. Unless noted, calls come from the whole dose curve; as a rule, active = well fitted curve in the direction sought with a large enough effect; inconclusive = small, poorly fitted or top-dose-only effect, or another doubt; inactive = no such curve, though single readings can be large; an effect the other way counts as inactive or inconclusive.
SMILES,LmPK inh,FBPA Giardia inh,RE007 growth inh,Tb PYK inh,Cycloheximide cs,Shiga toxin inh
CCOC(=O)c1ccc(NC(=O)CCOc2ccc(C)cc2)cc1,-4%,-5%,2%,-8%,-2,-12
Cc1ccccc1OCc1nc2ccccc2c(=O)n1N,0%,0%,1%,4%,31*,41
COC(=O)C1=C[C@@H](C(=O)OC)C2C3=C(C(=O)[C@@]2(C)NC(=O)c2ccccc2)[C@H](C)n2c(=O)n(C)c(=O)n2[C@@H]3C1 (some centres not stated),nt,3%,nt,nt,-3,3
COc1ccc(C)cc1NC(=O)COC(=O)Cc1c[nH]c2ccccc12,nt,nt,3%,-1%,nt,nt
COc1ccc(C(=O)CN2Cc3ccccc3C2=N)cc1,-7%,-6%,-7%,-2%,30*,88*
COc1cc(C2=NOC(C(=O)Nc3ccc(C(C)=O)cc3)C2)cc(OC)c1OC (configuration not stated),3%,6%,4%,-6%,29*,81*
CNC(=O)COC(=O)c1cc2c(s1)CCCC2,2%,4%,-15%,-2%,24*,47
COC(=O)C1=C(C)OC(N)=C(C#N)C1c1cc2cc(C)ccc2nc1Cl (configuration not stated),3%,?,-1%,0%,-2,3
CC(C)CN1CC2(CCN(S(=O)(=O)c3ccccc3)CC2)C1,nt,-1%,nt,-5%,nt,nt
Cc1ccc(C(=O)N2CC=C(c3ccccc3)CC2)s1,nt,nt,7%,-2%,nt,nt
COc1cccc(N2CC(NC(=O)c3cccc(OC)c3OC)CC2=O)c1 (configuration not stated),nt,nt,nt,3%,nt,nt
O=C(Nc1ccc(Cl)c(Cl)c1)OCc1cccnc1,2%,2%,-16%,0%,20*,42*
Cc1cc(-n2c(C)cc(C(=O)CN3C(=O)NC4(CCCCC4C)C3=O)c2C)no1 (configuration not stated),0%,0%,7%,-6%,-1,9
Oc1c(Cl)cc(Cl)cc1/C=C/c1ccc2cccc(O)c2n1,1%,-21%,-10%,-2%,7,31
COC(=O)c1sccc1NC(=O)c1cc2c(s1)CCCC2,-7%,-7%,-5%,-3%,13*,-10
Clc1ccc(-c2noc3c2-c2nc(Cc4cccc5ccccc45)sc2CC3)cc1,nt,nt,-1%,-9%,nt,nt
COCC1CCN(C(=O)c2cc(COc3ccc(F)cc3F)on2)C1 (configuration not stated),-5%,8%,-6%,-3%,20*,39
CC(C)(C)NC(=O)C(c1ccncc1)N(C(=O)Cn1nnc(-c2ccc(F)cc2)n1)c1cccc(F)c1 (configuration not stated),1%,0%,22%,-1%,29*,56
CCC(=O)N1CCc2cc(Br)cc(S(=O)(=O)CCC(=O)Nc3ccc(Cl)cc3)c21,nt,nt,nt,-2%,nt,nt
CCC(=O)N1CCc2cc(S(=O)(=O)NC(CC(C)C)C(=O)Nc3ccc(CC)cc3)ccc21 (configuration not stated),nt,nt,nt,-3%,nt,nt
Cc1ccc2nc(Nc3ccc(C)c(C)c3)c3nncn3c2c1,-1%,7%,-2%,2%,12,28*
Cc1cccc(NC(=S)NC(=O)/C=C/c2ccco2)c1,-1%,-15%,-27%,-2%,10,32
Cc1nncn1-c1ccc(C(=O)Nc2cc(F)ccc2F)cc1,nt,nt,nt,1%,nt,nt
CC1=NOC(=O)/C1=C\c1ccc(-c2ccc(Cl)c(C(=O)O)c2)o1,-15%,-21%,7%,-14%,9,-6
Cc1cc(Cl)ccc1NS(=O)(=O)c1ccc2c(c1)CC(C)N2C(=O)C1CCC1 (configuration not stated),nt,nt,nt,1%,nt,nt
CC(C)(C)OC(=O)N1CCC(c2c(C(=O)NCc3cccc(Cl)c3)cnn2-c2ccc(F)cc2)CC1,nt,nt,nt,0%,nt,nt
C/C(=N\Nc1ccc(C(=O)O)cc1)c1ccc(Cl)s1,-4%,-3%,0%,2%,40*,62*
CC(C)(C)C1CCc2c(sc3ncn(N)c(=N)c23)C1 (configuration not stated),2%,6%,-12%,0%,13*,40
